Reference: PubChem BioAssay (NCATS)
Inconclusive results are not listed. Entries that show only a call come without a potency. The source made the active and inactive calls. Calls follow the shape of the dose curve; as a rule, active = well fitted inhibition curve with a large enough effect; inconclusive = small, poorly fitted or top-dose-only effect; inactive = flat fitted curve, though single readings scatter.

test system: MKL-1; assay: qHTS assay to identify novel small-molecules to repurpose for Merkel cell carcinoma treatment (AID 1296009); conditions: MCC and control cell lines, CellTiter-Glo viability, 72 h; series mostly up to 46 µM; also: nearly all actives have a fitted effect of over 60% in size
Outline: (§1)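 Cell viability, measured as CellTiter-Glo luminescence, was normalized between DMSO and no-cell wells. The cells had been exposed to 8- or 11-point compound dilutions for 72 hr at 37 degree celsius.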

| SMILES | Potency |
| --- | --- |
| Cc1[nH]c(=O)c(C#N)cc1-c1ccc2nccn2c1 | inactive |
| CCOC(=O)C1=C[C@]2(CC)CCCN3CCc4c(n1c1ccccc41)[C@@H]32 | inactive |
| O=C1CCCC2=C1C(c1[nH]ncc1Cl)N=C(Nc1nc3ccccc3o1)N2 (configuration not stated) | inactive |
| CC(=O)Oc1ccccc1C(=O)O | inactive |
| CCc1ccc(CCOc2ccc(CC3SC(=O)NC3=O)cc2)nc1 (configuration not stated) | inactive |
| NC(=O)c1cnccn1 | inactive |
| Cc1cnc(NC(=O)C2=C(O)c3ccccc3S(=O)(=O)N2C)s1 | inactive |
| O=C1CCC(N2C(=O)c3ccccc3C2=O)C(=O)N1 (configuration not stated) | inactive |
| C[C@H](NC(=O)Cc1cc(F)cc(F)c1)C(=O)N[C@@H]1C(=O)N(C)c2ccccc2-c2ccccc21 | inactive |
| COc1cc(F)c(F)c(Nc2ccc(I)cc2F)c1NS(=O)(=O)C1(C[C@H](O)CO)CC1 | inactive |
| Cc1cnc(Nc2ccc(OCCN3CCCC3)cc2)nc1Nc1cccc(S(=O)(=O)NC(C)(C)C)c1 | inactive |
| C[C@@H]1CN(Cc2ccc(F)cc2)[C@@H](C)CN1C(=O)c1cc2c(C(=O)C(=O)N(C)C)cn(C)c2cc1Cl | inactive |

test system: MKL-2; assay: as above; conditions: MCC and control cell lines, CellTiter-Glo viability, 72 h; series mostly up to 46 µM
Outline: as §1

| SMILES | Potency |
| --- | --- |
| CC(c1cc2ccccc2s1)N(O)C(N)=O (configuration not stated) | inactive |
| Cc1ccnc(NS(=O)(=O)c2ccc(NC(=O)Nc3ccc(S(=O)(=O)Nc4nccc(C)n4)cc3)cc2)n1 | inactive |
| CNC[C@H](O)c1cccc(O)c1 | inactive |
| OC(CCN1CCCCC1)(c1ccccc1)C1CC2C=CC1C2 (configuration not stated) | inactive |
| O=NN(CCCl)C(=O)NCCCl | inactive |
| O=C(Nc1ccc(F)c(C(F)(F)F)c1)Nc1nnc(-c2ccncc2)s1 | inactive |
| Cc1c(C)c2c(c(C)c1O)CCC(C)(COc1ccc(CC3SC(=O)NC3=O)cc1)O2 (configuration not stated) | inactive |
| NC(N)=NC(=O)c1nc(Cl)c(N)nc1N | inactive |
| COc1ccc(CCN2CCN(CCCc3ccccc3)CC2)cc1OC | inactive |
| O=c1n(CCCN2CCN(c3cccc(Cl)c3)CC2)nc2ccccn12 | inactive |
| Cc1[nH]c(=O)c(C#N)cc1-c1ccncc1 | inactive |
| COc1cc(Nc2ncc3c(n2)-c2ccc(Cl)cc2C(c2c(F)cccc2OC)=NC3)ccc1C(=O)O | inactive |
| N=c1nc(N2CCCCC2)cc(N)n1O | inactive |
| CC(C[N+](C)(C)C)OC(N)=O (configuration not stated) | inactive |
| c1ccc([C@H]2CN3CCSC3=N2)cc1 | inactive |
| CCCCNc1cc(C(=O)O)cc(S(N)(=O)=O)c1Oc1ccccc1 | inactive |
| CC(C=CC1=C(C)CCCC1(C)C)=CC=CC(C)=CC(=O)O | inactive |
| Cc1cn[nH]c1 | inactive |
| CC(C)OC(=O)C1=CN(C(=O)c2ccc(F)c(F)c2)CC(C)(C)c2c1[nH]c1ccccc21 | inactive |
| CC(C)NCC(O)COc1ccc(COCCOC(C)C)cc1 (configuration not stated) | inactive |
| COc1ccc([C@@H]2CC(=O)c3c(O)cc(O[C@@H]4O[C@H](CO[C@@H]5O[C@@H](C)[C@H](O)[C@@H](O)[C@@H]5O)[C@@H](O)[C@H](O)[C@@H]4O)cc3O2)cc1O | inactive |
| Cc1[nH]c(=O)c(C#N)cc1-c1ccc2nccn2c1 | inactive |
| O=C1CCCC2=C1C(c1[nH]ncc1Cl)N=C(Nc1nc3ccccc3o1)N2 (configuration not stated) | inactive |
| CC(=O)Oc1ccccc1C(=O)O | inactive |
| CCc1ccc(CCOc2ccc(CC3SC(=O)NC3=O)cc2)nc1 (configuration not stated) | inactive |
| NC(=O)c1cnccn1 | inactive |
| Cc1cnc(NC(=O)C2=C(O)c3ccccc3S(=O)(=O)N2C)s1 | inactive |
| O=C1CCC(N2C(=O)c3ccccc3C2=O)C(=O)N1 (configuration not stated) | inactive |
| COc1cc(F)c(F)c(Nc2ccc(I)cc2F)c1NS(=O)(=O)C1(C[C@H](O)CO)CC1 | inactive |
| C[C@@H]1CN(Cc2ccc(F)cc2)[C@@H](C)CN1C(=O)c1cc2c(C(=O)C(=O)N(C)C)cn(C)c2cc1Cl | inactive |
